Reference: PubChem BioAssay (NCI)
About 79,000 compounds went through this panel and 15% of them were active in at least one assay; those are over-represented in the sample as a whole. A number with no mark means an inactive call. Rule as the data show it: active = growth inhibition above about 70%; inactive = the rest.

assay: NCI Yeast Anticancer Drug Screen. Data for the bub3 strain (AID 167); settings: S. cerevisiae bub3 mutant strain, at 50.0 µM, hits give high values
Experimental: Growth inhibition of yeast strains with defined genetic alterations is measured as a screen for potential anti-cancer activity. Selected strains with alterations in DNA damage repair or cell cycle control were exposed to compounds and growth inhibition was measured relative to vehicle treated controls. The strain used in this assay is bub3

| Compound | growth inhibition [%] |
| --- | --- |
| NC(=O)c1cc(N(CCCl)CCCl)c([N+](=O)[O-])cc1[N+](=O)[O-] | 18.6 |
| NC(Cc1cccc(NP(=S)(NCCO)N2CC2)c1)C(=O)O (stereo not given) | 13.1 |
| CC1=CC(=O)[C@@H](O)[C@]2(C)[C@H]3[C@@]4(O)OC[C@]35[C@H]([C@@H](C)[C@H]4O)[C@@H](O)C(=O)O[C@@H]5C[C@@H]12 | 15.2 |
| O=[N+]([O-])c1cccc(N=Nc2ccc(N(CCCl)CCCl)cc2)c1 | 4.65 |
| CCCCCCCC(=O)[O-].N.N.N.N.N.[Co+3].[O-][Cl+3]([O-])([O-])[O-] | -10.7 |
| NNC(=O)c1ccccc1 | -1.25 |
| CCN(CC)[P+](C1=C(Cl)C(=O)C(Cl)=C(Cl)C1=O)(N(CC)CC)N(CC)CC | 8.45 |
| COc1ccc2[nH]cc(CCN(C)C)c2c1 | -1.6 |
| O=C(Sc1c[nH]c(=O)[nH]c1=O)c1ccc(N(CCCl)CCCl)cc1 | -6.3 |
| Nc1ccc(C(=O)O)cc1[As](O)O | 0.6 |
| CC/C=C/C1(C)C(=O)NC(=S)NC1=O | 11.4 |
| CN(C)P1(=O)NCC(C(C)(C)C)CO1 (stereo not given) | -0.1 |
| CN1CN(c2ccccc2)C2(CCN(CCCN(C)c3ccc(F)cc3)CC2)C1=O | 3.35 |
| Nc1ccc(S(=O)(=O)F)cc1 | -35.3 |
| CC(C)CCCC(C)C1CCC2C3CC=C4CC([Se][As](C)C)CCC4(C)C3CCC12C (stereo not given) | 0.6 |
| COc1ccc2c(c1)c(CC(C)[N+](=O)[O-])c(C)n2Cc1ccccc1 (stereo not given) | -3.3 |
| c1ccc([As](c2ccccc2)c2ccccc2)cc1 | -3.95 |
| O=S(=O)(F)c1ccccc1 | 2.1 |
| COc1ccc(S(=O)(=O)F)cc1NC(=O)CCc1ccc(N2C(N)=NC(N)=NC2(C)C)cc1Cl | 4.7 |
| CN1CCc2cc3c(cc2[C@H]1[C@@H]1OC(=O)c2c1ccc1c2OCO1)OCO3 | -29.1 |

| Compound | growth inhibition [%] |
| --- | --- |
| Cc1cc(C)c(C#N)c(SSC(Cl)(Cl)Cl)n1 | 61.9 |
| CCOP(=O)(OCC)SC=C(Cl)Cl | 5 |
| OCC1CCCN2CCCCC12 (stereo not given) | -20.4 |
| CN1CN(c2ccccc2)C2(CCN(CCC3Oc4ccccc4O3)CC2)C1=O | -1.35 |
| Oc1cc(N2CC2)c(O)cc1N1CC1 | -1.75 |
| NC(=O)Nc1ccc([As](O)O)cc1 | -20 |
| Cc1cc[n+](C)c(Cc2ccccc2)c1C | -22 |
| CCOP(=O)(OCC)O/N=C(/c1ccccc1)C(C)C | -0.1 |
| ClCc1ccccc1 | 30.6 |
| O=[N+]([O-])c1cccc(C(Cl)Cl)c1 | 12.1 |
| O=C1CCCN1CC#CCN1C[C@@H]2C3CCC(C3)[C@@H]2C1 | 17 |
| Nc1nnnn1CCO | -13.1 |
| O=S1(=O)CCCCO1 | -8.95 |
| S=P1(c2ccccc2)C=C(N2CCCC2)CC1 (stereo not given) | 11.7 |
| CCCC[N+]1(C)CCCC1c1cccnc1 (stereo not given) | -10.8 |
| Cc1cc(C)c(O)c(C)c1 | -5.25 |
| Nn1cnnc1 | -3.05 |
| CCCCCC1(C(C)C)C(=O)NC(=O)NC1=O | -0.6 |
| O[As](O)O.S=C(S)c1ccccc1S | 1.75 |
| C[C@]12CCC(=O)C=C1CC[C@@H]1[C@@H]2CC[C@]2(C)C(=O)[C@H](n3ccnc3)C[C@@H]12 | -1.2 |
